Outcome and AC50 data for 40 compounds are collected here from PubChem BioAssay (EPA / NIEHS).

Active and inactive are the calls of the source. Rule for the calls: active = hit-call score of the fitted dose curve at least 0.9, where 1 is the maximum; inactive = score below 0.9.

The experiment in a line: ATG_Oct_MLP_CIS: Attagene CIS-FACTORIAL HepG2 Assay for human Octamer-Binding Transcription Factor (Oct) (AID 2282993). Conditions: HepG2 Attagene cis-factorial Oct reporter, mRNA; actives raise or lower the signal. How it is done:
ATG_CIS is a cell-based, multiplexed-readout assay that uses HepG2, a human liver cell line, with measurements taken at 24 hours after chemical dosing in a 24-well plate.ATG_Oct_MLP_CIS is one of 52 assay component(s) measured or calculated from the ATG_CIS assay. It is designed to make measurements of mRNA induction, a form of inducible reporter, as detected with fluorescence intensity signals by Reverse transcription polymerase chain reaction (RT-PCR) and Capillary electrophoresis technology.Data from the assay component ATG_Oct_MLP_CIS was analyzed into 1 assay endpoint. This assay endpoint, ATG_Oct_MLP_CIS, was analyzed with bidirectional fitting relative to DMSO as the negative control and baseline of activity. Using a type of inducible reporter, measures of mRNA for gain or loss-of-signal activity can be used to understand the reporter gene at the transcription factor-level as they relate to the gene POU2F1. Furthermore, this assay endpoint can be referred to as a primary readout, because this assay has produced multiple assay endpoints where this one serves a reporter gene function. To generalize the intended target to other relatable targets, this assay endpoint is annotated to the dna binding intended target family, where the subfamily is POU domain protein.
Human liver HepG2 cells are transiently transfected with multiple reporter transcription units (MRTUs) in 6-well plates using FuGene 6 reagent (Roche; 3 ml FuGene/1 mg DNA). The MRTU constructs are regulated by a cis-regulating element (promoter). […] A major difference between the CIS and TRANS system is that in CIS activities of endogenous TFs are measured, whereas the TRANS assay evaluates changes in activities of exogenous, chimeric NR-Gal4 proteins. […] At the end of 24 hour incubation, total RNA was isolated using TriZol reagent (Invitrogen). The isolated RNA is then reverse-transcribed using oligo(dT) primer and Mo-MLV reverse transcriptase (Invitrogen) with DNAse I (Ambion) treatment for 30 min. The one-tenth of the produced cDNA was amplified by PCR using Taq DNA polymerase (Invitrogen) and two reporter sequence-specific primers. The PCR products were fluorescently labeled by primer extension with 6-arboxyfluorescein (6-FAM) 5'-labeled reporter sequence-specific primer (2 min at 95 C, 20 s at 68 C and 10 min at 72 C) and these products were digested with 5U of HpaI (New England Biolabs) for 2h at 37 C. The fragments were purified using Qiaquick PCR columns (Qiagen), analyzed on an ABI 3130xL genetic analyzer (Applied Biosystems) with peak positions identified by using a set of X-rhodamine (ROX)-labeled MapMarker1000 molecular weight standards (BioVentures). The raw capillary electrophoresis data was processed using Attagraph software (Attagene).
For the compound `CCCCC(CC)COC(=O)c1ccc(C(=O)OCC(CC)CCCC)cc1` (stereo not given), the compound was called inactive.

As for `CCCC(=O)OCC`, the outcome was inactive.

On to `CCn1nc(Cc2ccccc2)cc1C1CCN(C[C@H]2C[C@H](N(C)[C@@H](C(=O)O)C(C)C)C[C@@H]2c2cccc(F)c2)CC1`, for which the call was inactive.

With `O=C(O)c1cccc(N(Cc2cccnc2)c2ccc(OC(F)F)c(OC(F)F)c2)c1`, the compound was classed as inactive.

In the case of `CC(C)(O)c1coc(S(=O)(=O)NC(=O)Nc2c3c(cc4c2CCC4)CCC3)c1`, the result was inactive.

In the case of `NC(=O)NO`, the compound was called inactive.

With `Cc1ccc(O)cc1`, the compound was classed as inactive.

In the case of `C=CC(=C)CCC=C(C)C`, the result was inactive.

Turning to `CCOc1cccc(-n2cc(C(=O)N3CCN(c4cc(C(=O)O)c5ccccc5c4)CC3)nc2-c2ccc(C)cc2)c1`, the AC50 (commonly the concentration at which the activity in the assay is half-maximal) is 25.4 µM (active).

On to `O=P(OC(CCl)CCl)(OC(CCl)CCl)OC(CCl)CCl`, for which the AC50 is 103 µM (active).

Regarding `O=C1CCC(N2C(=O)c3ccccc3C2=O)C(=O)N1` (stereo not given), the compound was classed as inactive.

Regarding `Nc1cccc(N)c1`, the compound was called inactive.

With `CC1(C)C(=O)N(Br)C(=O)N1Br`, the compound was classed as inactive.

On to `COC(=O)c1ccccc1O`, for which the AC50 was 59.6 µM (active).

With `CCCCCCCCCCCCCCCO`, the call was inactive.

For `Nc1nc2ncc(CNc3ccc(C(=O)N[C@@H](CCC(=O)O)C(=O)O)cc3)nc2c(=O)[nH]1`, the call was inactive.

Regarding `CC(C)=CCCC(C)=CC=O`, the compound was classed as inactive.

Turning to `Cn1c(=O)c2c(ncn2C)n(C)c1=O`, the call was inactive.

Turning to `Cc1[nH]cnc1C[C@H]1CCc2c(C)c3ccccc3n2C1=O`, the AC50 is 21 µM (active).

Turning to `COCCOCCOCCOC`, the result was inactive.

As for `CC1=CC(=O)CC(C)(C)C1`, the call was inactive.

Take `Cn1c(=O)cc(Oc2ccc(F)cc2F)c2cnc(NCC(C)(C)O)nc21`: the result was inactive.

For the compound `CC[C@H]1CC[C@H](NCc2cc3c(cc2OC)[C@H]2C[C@H]2C(=O)N3C)[C@H](c2ccccc2)N1`, the AC50 is 64.3 µM (active).

With `COC(=O)c1c(Cl)c(Cl)c(C(=O)OC)c(Cl)c1Cl`, the result was inactive.

On to `CC(C)CCO`, for which the compound was called inactive.

Turning to `C1N2CN3CN1CN(C2)C3`, the call was inactive.

Regarding `O=C(NS(=O)(=O)/C=C/c1ccccc1)c1ccc(F)cc1Cl`, the compound was called inactive.

For the compound `CCc1cc(SCc2sc(-c3ccc(C(F)(F)F)cc3)nc2CN2CCN(c3ccc(OC)cc3)CC2)ccc1OCC(=O)O`, the AC50 was 8.42 µM (active).

Consider `O=C(O)CCN(C1(C(=O)NO)CCCC1)S(=O)(=O)c1ccc(Oc2ccc(F)cc2)cc1`, for which the compound was classed as inactive.

On to `CC(C)CCCCCCOC(=O)c1ccc(C(=O)OCCCCCCC(C)C)c(C(=O)OCCCCCCC(C)C)c1`, for which the compound was called inactive.

Regarding `CCCCCCCCCCCCc1ccccc1`, the call was inactive.

Regarding `Cn1cnc([N+](=O)[O-])c1Sc1ncnc2nc[nH]c12`, the outcome was inactive.

For `CC(O)CN(CCN(CC(C)O)CC(C)O)CC(C)O` (stereo not given), the compound was classed as inactive.

As for `CC[C@H]1OC(=O)[C@H](C)[C@@H](O[C@H]2C[C@@](C)(OC)[C@@H](O)[C@H](C)O2)[C@H](C)[C@@H](O[C@@H]2O[C@H](C)C[C@H](N(C)C)[C@H]2O)[C@](C)(O)C[C@@H](C)C(=O)[C@H](C)[C@@H](O)[C@]1(C)O`, the compound was classed as inactive.

Regarding `O=c1[nH]c2ccc(S(=O)CCN3CCC(Cc4ccc(F)cc4)CC3)cc2o1` (stereo not given), the AC50 was 64.9 µM (active).

Take `CNCc1ccc(NC(=O)c2c[nH]c3c2C(=O)CCC3)cc1`: the result was inactive.

`CC/C(=C\C(=N/O)C(N)=O)C(C)[N+](=O)[O-]` (stereo not given): the outcome was inactive.

For `CCCCC(CC)COC(=O)CCCCCCCCC(=O)OCC(CC)CCCC` (stereo not given), the result was inactive.

With `O=C1CCCCCN1`, the compound was classed as inactive.

For the compound `Cc1ccc(N)cc1O`, the call was inactive.
